# Assay results reported in paper PMC7862700, “An all-to-all approach to the identification of sequence-specific readers for epigenetic DNA modifications on cytosine”.
# Key:
# Assay in all cases: DAPPL (digital affinity profiling via proximity ligation, sequencing); 10 mM Tris-HCl pH 7.5, 50 mM NaCl, 1 mM DTT, 4% glycerol, room temperature, 30 min; GST-TFs on glutathione beads, 16-mer random dsDNA library, 0.1% formaldehyde crosslink after washing; high values mean tight binding
# FLI1 = target: T1, FLI1 (Homo sapiens, UniProt Q01543 1-452); conditions: protein: recombinant; tags: N-terminal GST; dsDNA, one strand shown
# T1 sequence: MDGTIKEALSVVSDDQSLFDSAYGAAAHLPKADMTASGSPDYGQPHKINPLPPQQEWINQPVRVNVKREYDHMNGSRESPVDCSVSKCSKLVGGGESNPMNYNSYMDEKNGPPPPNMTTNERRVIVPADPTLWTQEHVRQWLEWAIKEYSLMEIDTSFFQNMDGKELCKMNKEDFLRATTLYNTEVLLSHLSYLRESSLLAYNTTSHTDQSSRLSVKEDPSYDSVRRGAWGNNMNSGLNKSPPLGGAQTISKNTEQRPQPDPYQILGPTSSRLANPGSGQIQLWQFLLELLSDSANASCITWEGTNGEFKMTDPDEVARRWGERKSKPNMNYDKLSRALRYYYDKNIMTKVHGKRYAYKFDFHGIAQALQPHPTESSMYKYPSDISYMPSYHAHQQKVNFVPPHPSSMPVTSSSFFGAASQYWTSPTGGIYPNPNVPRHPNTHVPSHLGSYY
# In short: (§1)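 Beads coated with glutathione captured GST-fused human transcription factors that had been expressed in yeast, and the factors were then given DNA barcodes and pooled with a tag-only sample. The pools were incubated with 200 nmole of a random double-stranded 16-mer DNA library in Tris/NaCl/DTT/glycerol buffer for 30 min at room temperature, washed, crosslinked with 0.1% formaldehyde and proximity-ligated with BsaI/T4 ligase at 37 °C for 1 h. PCR amplification and Illumina NextSeq500 sequencing came last. Binding signal is each hexamer's read frequency for a factor divided by its frequency for the tag-only sample.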
# ELK1 = target: T2, ELK1 (Homo sapiens, UniProt P19419 1-428); conditions: protein: recombinant; tags: N-terminal GST; dsDNA, one strand shown
# T2 sequence: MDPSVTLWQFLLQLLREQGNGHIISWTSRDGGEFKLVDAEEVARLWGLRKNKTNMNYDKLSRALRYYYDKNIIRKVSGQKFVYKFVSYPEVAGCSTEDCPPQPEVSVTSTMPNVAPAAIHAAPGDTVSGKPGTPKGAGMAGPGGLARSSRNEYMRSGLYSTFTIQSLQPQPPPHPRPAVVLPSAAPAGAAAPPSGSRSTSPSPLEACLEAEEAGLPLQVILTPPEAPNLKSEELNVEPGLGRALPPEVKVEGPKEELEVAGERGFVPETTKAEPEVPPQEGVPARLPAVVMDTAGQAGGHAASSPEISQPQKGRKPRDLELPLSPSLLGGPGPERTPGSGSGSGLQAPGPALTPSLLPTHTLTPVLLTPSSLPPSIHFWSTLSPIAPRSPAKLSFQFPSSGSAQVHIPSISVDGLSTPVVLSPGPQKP
# In short: as §1
# GABPA = target: T3, GABPA (Homo sapiens, UniProt Q06546 1-454); conditions: protein: recombinant; tags: N-terminal GST; dsDNA, one strand shown
# T3 sequence: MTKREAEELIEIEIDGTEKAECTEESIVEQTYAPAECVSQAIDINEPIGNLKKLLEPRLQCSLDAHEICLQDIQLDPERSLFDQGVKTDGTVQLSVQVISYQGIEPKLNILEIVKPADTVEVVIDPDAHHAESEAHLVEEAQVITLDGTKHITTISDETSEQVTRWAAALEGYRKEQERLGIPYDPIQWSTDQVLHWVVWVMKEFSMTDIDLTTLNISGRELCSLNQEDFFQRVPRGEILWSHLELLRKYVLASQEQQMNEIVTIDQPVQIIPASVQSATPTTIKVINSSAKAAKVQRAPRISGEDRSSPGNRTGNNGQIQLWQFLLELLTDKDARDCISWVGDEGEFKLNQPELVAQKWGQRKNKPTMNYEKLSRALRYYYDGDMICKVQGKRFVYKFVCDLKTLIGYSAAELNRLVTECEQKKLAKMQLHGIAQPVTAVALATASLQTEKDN
# In short: as §1
# ERG = target: T4, ERG (Homo sapiens, UniProt P11308 1-479); conditions: protein: recombinant; tags: N-terminal GST; dsDNA, one strand shown
# T4 sequence: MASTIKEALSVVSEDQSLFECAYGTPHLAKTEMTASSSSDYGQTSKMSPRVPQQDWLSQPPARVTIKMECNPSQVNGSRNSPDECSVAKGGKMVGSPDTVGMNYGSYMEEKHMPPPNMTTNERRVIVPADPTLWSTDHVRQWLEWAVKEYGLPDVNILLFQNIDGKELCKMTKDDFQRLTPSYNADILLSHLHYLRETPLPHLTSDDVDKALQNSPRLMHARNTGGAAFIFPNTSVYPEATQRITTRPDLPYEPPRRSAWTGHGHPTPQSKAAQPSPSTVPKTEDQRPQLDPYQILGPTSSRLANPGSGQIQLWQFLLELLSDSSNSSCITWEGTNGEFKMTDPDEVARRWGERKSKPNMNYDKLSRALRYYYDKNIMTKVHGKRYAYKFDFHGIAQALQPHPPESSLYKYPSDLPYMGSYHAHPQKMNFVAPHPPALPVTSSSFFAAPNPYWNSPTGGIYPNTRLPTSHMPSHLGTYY
# In short: as §1
# ELF1 = ELF1 (Homo sapiens, UniProt P32519 1-619); conditions: protein: recombinant; tags: N-terminal GST; dsDNA, one strand shown
# Sequence of ELF1 (P32519 whole entry): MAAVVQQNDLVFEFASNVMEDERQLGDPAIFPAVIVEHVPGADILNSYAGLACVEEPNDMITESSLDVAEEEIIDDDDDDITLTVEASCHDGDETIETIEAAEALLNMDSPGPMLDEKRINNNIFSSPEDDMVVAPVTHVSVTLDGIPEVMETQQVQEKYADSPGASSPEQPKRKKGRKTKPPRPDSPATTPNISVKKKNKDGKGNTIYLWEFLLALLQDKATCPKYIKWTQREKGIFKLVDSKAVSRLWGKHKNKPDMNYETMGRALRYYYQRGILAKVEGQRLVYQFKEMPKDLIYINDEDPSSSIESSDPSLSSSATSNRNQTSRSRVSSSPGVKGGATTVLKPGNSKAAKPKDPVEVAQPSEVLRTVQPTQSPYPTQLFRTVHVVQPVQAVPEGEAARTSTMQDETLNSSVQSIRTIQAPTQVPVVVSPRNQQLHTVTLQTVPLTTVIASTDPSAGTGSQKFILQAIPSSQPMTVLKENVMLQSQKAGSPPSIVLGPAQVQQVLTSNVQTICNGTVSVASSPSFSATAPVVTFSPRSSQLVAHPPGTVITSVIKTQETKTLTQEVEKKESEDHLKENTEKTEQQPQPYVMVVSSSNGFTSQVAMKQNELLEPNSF
# In short: as §1
# EHF = target: T5, EHF (Homo sapiens, UniProt Q9NZC4 1-300); conditions: protein: recombinant; tags: N-terminal GST; dsDNA, one strand shown
# T5 sequence: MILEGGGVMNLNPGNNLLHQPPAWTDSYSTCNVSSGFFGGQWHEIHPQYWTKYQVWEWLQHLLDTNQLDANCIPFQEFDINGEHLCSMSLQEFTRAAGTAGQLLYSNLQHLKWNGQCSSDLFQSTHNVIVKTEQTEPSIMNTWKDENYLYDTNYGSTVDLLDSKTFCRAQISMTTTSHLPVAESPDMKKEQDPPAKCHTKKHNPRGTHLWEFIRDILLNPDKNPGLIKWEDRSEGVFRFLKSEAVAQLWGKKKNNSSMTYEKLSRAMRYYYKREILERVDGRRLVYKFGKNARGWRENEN
# In short: as §1
# SPI1 = SPI1 (Homo sapiens, UniProt P17947 1-270); conditions: protein: recombinant; tags: N-terminal GST; dsDNA, one strand shown
# In short: as §1
# SPIB = SPIB (Homo sapiens, UniProt Q01892 1-262); conditions: protein: recombinant; tags: N-terminal GST; dsDNA, one strand shown
# Sequence of SPIB (Q01892 whole entry): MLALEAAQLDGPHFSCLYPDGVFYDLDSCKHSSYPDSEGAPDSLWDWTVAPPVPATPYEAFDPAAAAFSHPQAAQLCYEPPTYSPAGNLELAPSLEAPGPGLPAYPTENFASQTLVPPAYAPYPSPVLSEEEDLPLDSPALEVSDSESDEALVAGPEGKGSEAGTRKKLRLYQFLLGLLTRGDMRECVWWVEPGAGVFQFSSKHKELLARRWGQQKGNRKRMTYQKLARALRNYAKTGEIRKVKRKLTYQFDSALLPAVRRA
# In short: as §1
# ELK3 = target: T6, ELK3 (Homo sapiens, UniProt P41970 1-407); conditions: protein: recombinant; tags: N-terminal GST; dsDNA, one strand shown
# T6 sequence: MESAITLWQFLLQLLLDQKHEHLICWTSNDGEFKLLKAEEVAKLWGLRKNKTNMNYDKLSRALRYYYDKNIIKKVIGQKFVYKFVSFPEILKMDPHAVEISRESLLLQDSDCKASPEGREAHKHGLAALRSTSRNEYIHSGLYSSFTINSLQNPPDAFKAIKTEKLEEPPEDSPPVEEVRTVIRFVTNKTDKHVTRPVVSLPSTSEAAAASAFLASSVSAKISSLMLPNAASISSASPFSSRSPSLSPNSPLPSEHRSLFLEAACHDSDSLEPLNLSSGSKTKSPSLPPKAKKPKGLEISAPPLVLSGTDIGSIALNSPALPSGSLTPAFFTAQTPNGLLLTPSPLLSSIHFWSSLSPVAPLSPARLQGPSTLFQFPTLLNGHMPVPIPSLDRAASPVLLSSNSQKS
# In short: as §1
# FEV = target: T7, FEV (Homo sapiens, UniProt Q99581 1-238); conditions: protein: recombinant; tags: N-terminal GST; dsDNA, one strand shown
# T7 sequence: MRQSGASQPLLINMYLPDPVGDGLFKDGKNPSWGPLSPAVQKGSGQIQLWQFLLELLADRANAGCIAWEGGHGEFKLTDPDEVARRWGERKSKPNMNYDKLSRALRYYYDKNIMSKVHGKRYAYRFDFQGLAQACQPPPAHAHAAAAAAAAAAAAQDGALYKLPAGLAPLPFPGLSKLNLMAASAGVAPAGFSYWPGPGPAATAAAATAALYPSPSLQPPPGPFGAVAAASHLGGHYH
# In short: as §1
# ETV5 = ETV5 (Homo sapiens, UniProt P41161 1-510); conditions: protein: recombinant; tags: N-terminal GST; dsDNA, one strand shown
# Sequence of ETV5 (P41161 whole entry): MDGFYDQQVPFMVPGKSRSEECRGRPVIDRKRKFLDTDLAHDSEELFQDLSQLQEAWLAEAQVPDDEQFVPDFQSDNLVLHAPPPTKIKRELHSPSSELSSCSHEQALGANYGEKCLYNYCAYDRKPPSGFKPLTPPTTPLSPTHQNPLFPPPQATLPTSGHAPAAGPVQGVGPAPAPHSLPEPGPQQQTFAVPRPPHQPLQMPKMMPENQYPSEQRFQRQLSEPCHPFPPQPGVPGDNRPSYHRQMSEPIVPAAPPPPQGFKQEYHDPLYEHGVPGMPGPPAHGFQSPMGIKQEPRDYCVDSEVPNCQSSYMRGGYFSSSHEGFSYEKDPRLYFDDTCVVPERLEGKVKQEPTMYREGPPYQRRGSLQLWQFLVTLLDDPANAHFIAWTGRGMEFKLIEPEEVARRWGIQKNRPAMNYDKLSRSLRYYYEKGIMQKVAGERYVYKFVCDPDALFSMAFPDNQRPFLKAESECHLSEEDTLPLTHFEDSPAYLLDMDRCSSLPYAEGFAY
# In short: as §1
# HSF1 = HSF1 (Homo sapiens, UniProt Q00613 1-529); conditions: protein: recombinant; tags: N-terminal GST; chain copies: 3; dsDNA, one strand shown
# Sequence of HSF1 (Q00613 whole entry): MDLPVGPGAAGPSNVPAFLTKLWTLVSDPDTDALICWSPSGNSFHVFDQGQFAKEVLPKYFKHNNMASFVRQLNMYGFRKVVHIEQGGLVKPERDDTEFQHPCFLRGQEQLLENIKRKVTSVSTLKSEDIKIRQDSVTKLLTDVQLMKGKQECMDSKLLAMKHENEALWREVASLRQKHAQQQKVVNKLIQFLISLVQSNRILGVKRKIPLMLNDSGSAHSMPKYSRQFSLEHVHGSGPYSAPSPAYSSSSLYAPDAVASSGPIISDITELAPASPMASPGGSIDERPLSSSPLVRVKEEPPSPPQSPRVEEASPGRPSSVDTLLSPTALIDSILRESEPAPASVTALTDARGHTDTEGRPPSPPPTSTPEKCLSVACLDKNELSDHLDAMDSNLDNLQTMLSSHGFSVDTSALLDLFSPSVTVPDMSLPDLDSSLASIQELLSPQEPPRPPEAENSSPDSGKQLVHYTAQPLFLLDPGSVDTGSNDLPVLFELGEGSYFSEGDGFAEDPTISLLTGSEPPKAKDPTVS
# In short: as §1
# SPIC = target: T8, SPIC (Homo sapiens, UniProt Q8N5J4 1-248); conditions: protein: recombinant; tags: N-terminal GST; dsDNA, one strand shown
# T8 sequence: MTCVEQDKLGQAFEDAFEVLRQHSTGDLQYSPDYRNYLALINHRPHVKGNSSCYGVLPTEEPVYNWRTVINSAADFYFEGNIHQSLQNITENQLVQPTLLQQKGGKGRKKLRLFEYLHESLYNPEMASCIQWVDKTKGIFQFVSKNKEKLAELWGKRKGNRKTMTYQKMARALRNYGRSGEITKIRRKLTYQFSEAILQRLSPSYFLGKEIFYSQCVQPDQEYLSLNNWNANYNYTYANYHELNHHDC
# In short: as §1
# ELF4 = ELF4 (Homo sapiens, UniProt Q99607 1-663); conditions: protein: recombinant; tags: N-terminal GST; dsDNA, one strand shown
# Sequence of ELF4 (Q99607 whole entry): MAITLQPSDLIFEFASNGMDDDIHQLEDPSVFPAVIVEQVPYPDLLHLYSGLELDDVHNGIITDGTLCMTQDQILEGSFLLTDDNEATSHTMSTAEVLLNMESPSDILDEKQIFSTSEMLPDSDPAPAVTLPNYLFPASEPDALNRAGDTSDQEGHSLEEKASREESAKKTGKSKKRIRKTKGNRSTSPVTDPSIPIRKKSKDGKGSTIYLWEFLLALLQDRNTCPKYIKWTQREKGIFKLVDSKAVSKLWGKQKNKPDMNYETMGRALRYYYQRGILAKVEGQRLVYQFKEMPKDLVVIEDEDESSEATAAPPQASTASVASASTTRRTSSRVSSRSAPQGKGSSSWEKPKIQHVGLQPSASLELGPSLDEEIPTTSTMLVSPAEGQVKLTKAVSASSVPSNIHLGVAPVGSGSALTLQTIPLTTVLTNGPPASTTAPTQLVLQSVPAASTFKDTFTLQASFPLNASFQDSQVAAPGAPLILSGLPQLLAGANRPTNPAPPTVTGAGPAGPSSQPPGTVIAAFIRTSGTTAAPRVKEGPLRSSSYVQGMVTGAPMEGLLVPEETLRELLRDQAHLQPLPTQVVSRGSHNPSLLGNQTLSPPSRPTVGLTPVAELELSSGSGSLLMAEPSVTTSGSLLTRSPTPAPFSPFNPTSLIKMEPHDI
# In short: as §1
# ELK4 = target: T9, ELK4 (Homo sapiens, UniProt P28324-2 1-405); conditions: protein: recombinant; tags: N-terminal GST; dsDNA, one strand shown
# T9 sequence: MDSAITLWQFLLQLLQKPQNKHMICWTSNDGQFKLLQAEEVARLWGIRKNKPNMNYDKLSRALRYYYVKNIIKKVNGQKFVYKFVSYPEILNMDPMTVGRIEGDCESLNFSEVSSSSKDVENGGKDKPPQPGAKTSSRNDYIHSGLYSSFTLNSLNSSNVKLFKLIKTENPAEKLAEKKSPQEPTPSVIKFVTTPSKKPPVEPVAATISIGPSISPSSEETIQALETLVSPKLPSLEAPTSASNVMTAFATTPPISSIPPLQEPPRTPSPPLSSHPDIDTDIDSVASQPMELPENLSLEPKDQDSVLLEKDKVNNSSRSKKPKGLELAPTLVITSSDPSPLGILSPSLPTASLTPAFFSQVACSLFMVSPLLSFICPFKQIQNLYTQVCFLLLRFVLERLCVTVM
# In short: as §1
# ETV2 = target: T10, ETV2 (Homo sapiens, UniProt O00321 1-342); conditions: protein: recombinant; tags: N-terminal GST; dsDNA, one strand shown
# T10 sequence: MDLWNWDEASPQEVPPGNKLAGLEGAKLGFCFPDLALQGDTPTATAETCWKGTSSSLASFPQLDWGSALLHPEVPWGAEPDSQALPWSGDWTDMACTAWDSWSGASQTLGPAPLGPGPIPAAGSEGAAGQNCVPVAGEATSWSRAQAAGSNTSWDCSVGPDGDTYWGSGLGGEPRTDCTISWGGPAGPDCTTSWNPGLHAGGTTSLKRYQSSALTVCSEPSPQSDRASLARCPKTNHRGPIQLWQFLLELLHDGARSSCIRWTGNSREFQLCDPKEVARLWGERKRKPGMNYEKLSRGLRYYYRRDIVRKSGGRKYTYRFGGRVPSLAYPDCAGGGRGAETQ
# In short: as §1
# ELF3 = target: T11, ELF3 (Homo sapiens, UniProt P78545 1-371); conditions: protein: recombinant; tags: N-terminal GST; dsDNA, one strand shown
# T11 sequence: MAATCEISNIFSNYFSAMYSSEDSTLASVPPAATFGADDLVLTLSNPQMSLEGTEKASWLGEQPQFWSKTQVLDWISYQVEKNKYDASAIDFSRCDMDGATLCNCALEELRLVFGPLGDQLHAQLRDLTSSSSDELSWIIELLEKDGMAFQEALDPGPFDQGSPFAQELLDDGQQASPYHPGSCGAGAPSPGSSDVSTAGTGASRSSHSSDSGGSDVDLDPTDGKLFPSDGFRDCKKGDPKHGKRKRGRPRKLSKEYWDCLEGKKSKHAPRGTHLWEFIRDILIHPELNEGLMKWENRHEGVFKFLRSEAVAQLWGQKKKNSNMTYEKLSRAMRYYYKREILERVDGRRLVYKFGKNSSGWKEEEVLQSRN
# In short: as §1
# CRX = CRX (Homo sapiens, UniProt O43186 1-299); conditions: protein: recombinant; tags: N-terminal GST; dsDNA, one strand shown
# Sequence of CRX (O43186 whole entry): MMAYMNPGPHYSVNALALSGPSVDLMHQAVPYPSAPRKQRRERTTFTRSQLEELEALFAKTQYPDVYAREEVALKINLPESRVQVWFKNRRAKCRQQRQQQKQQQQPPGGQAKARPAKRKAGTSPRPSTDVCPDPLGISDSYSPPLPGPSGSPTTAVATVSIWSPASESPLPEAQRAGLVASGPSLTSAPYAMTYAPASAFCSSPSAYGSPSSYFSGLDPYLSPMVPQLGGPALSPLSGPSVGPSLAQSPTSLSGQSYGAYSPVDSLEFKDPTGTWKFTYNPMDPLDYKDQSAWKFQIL
# In short: as §1
# ETV1 = ETV1 (Homo sapiens, UniProt P50549 1-477); conditions: protein: recombinant; tags: N-terminal GST; dsDNA, one strand shown
# Sequence of ETV1 (P50549 whole entry): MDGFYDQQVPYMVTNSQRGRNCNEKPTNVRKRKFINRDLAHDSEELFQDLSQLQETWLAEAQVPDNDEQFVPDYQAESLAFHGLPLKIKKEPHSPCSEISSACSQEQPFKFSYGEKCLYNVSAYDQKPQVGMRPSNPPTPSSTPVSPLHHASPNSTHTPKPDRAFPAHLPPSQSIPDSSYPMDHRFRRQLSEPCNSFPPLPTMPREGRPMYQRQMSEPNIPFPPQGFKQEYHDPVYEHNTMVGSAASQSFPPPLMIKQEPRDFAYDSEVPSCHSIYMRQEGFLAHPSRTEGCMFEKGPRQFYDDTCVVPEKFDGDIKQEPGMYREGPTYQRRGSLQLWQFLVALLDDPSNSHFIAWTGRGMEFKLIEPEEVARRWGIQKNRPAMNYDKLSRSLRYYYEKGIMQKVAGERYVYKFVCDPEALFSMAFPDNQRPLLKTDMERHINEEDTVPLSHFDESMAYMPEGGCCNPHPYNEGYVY
# In short: as §1
sequence,measurement,setting,value
AGAATT,binding signal,FLI1,"1.21 fold enrichment (6-mer frequency, TF over GST control)"
same,binding signal,ELK1,"1.15 fold enrichment (6-mer frequency, TF over GST control)"
same,binding signal,GABPA,"1.11 fold enrichment (6-mer frequency, TF over GST control)"
same,binding signal,ERG,"1.17 fold enrichment (6-mer frequency, TF over GST control)"
same,binding signal,ELF1,"1.15 fold enrichment (6-mer frequency, TF over GST control)"
same,binding signal,EHF,"1.18 fold enrichment (6-mer frequency, TF over GST control)"
same,binding signal,SPI1,"1.22 fold enrichment (6-mer frequency, TF over GST control)"
same,binding signal,SPIB,"1.16 fold enrichment (6-mer frequency, TF over GST control)"
same,binding signal,ELK3,"1.28 fold enrichment (6-mer frequency, TF over GST control)"
same,binding signal,FEV,"1.08 fold enrichment (6-mer frequency, TF over GST control)"
same,binding signal,ETV5,"1.13 fold enrichment (6-mer frequency, TF over GST control)"
same,binding signal,HSF1,"2.2 fold enrichment (6-mer frequency, TF over GST control)"
same,binding signal,SPIC,"1.24 fold enrichment (6-mer frequency, TF over GST control)"
same,binding signal,ELF4,"1.24 fold enrichment (6-mer frequency, TF over GST control)"
same,binding signal,ELK4,"1.2 fold enrichment (6-mer frequency, TF over GST control)"
same,binding signal,ETV2,"1.06 fold enrichment (6-mer frequency, TF over GST control)"
same,binding signal,ELF3,"1.04 fold enrichment (6-mer frequency, TF over GST control)"
same,binding signal,CRX,"1.76 fold enrichment (6-mer frequency, TF over GST control)"
same,binding signal,ETV1,"1.16 fold enrichment (6-mer frequency, TF over GST control)"
